Screens deposited in PubChem by several laboratories.
CYP2C9 act – activators of human CYP2C9; AID 1024; recombinant CYP2C9, luciferin-H conversion, luminescence; hits give high values; factor 1 = untreated enzyme, 0 = blocked; hit rate 1.4% among 96,000; activation factor at 5 µM; P11712;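 active = activation factor of 2 or more for CYP2C9 at a 5 µM dose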;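 also: 0 = sulfaphenazole-blocked wells and 1 = vehicle-only wells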
Target sequence (P11712 whole entry, looked up): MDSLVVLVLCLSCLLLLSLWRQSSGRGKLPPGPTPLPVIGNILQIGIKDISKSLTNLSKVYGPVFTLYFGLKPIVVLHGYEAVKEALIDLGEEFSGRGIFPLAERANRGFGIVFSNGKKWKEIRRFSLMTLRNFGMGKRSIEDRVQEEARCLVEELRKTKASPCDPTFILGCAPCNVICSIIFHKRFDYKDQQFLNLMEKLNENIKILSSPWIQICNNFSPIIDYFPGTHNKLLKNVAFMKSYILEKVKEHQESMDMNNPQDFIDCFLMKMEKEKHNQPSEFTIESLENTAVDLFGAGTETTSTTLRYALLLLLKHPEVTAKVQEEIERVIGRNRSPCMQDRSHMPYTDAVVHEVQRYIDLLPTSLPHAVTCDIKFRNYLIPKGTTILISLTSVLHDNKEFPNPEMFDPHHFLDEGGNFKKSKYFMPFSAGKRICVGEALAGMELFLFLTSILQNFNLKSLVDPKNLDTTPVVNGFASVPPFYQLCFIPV
CYP2C19 inhib – inhibitors of human CYP2C19 | P33261 | CYP2C19 Supersomes, luciferin-H EGE luminescence, 30 min | inhibition, % at 5 µM | hit rate 21% among 96,000;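 active = CYP2C19 inhibition above a set limit at 5 µM in the primary screen, cut at about 50% in these data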;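 also: plate controls were negative control wells for no effect and 2.5 mM tranylcypromine positive control for full effect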
CYP2C9 inhib – human CYP2C9 inhibition | CYP2C9 Supersomes, luciferin-H conversion, luminescence | hit rate 20% among 96,000 | inhibition, % at 5 µM;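 active = blocking of liver enzyme CYP2C9 beyond about 50% at 5 µM, limit read from the data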
Cav32 inh – human Cav3.2 channel inhibition, primary screen. O95180. Cav3.2-expressing cells, Fluo-4 calcium fluorescence FDSS; hits give low values. B-score at 10 µM. hit rate 4% among 100,000. AID 449739;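 active = single-dose well whose peak fluorescence ratio is a statistical outlier from its plate by either plate-standardised score or position-corrected B-score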
CYP2C19 activ – cytochrome P450 2C19 (human) activation. activation factor at 5 µM. AID 1025. recombinant CYP2C19, luciferin-H EGE luminescence; hits give high values; 0 = fully inhibited enzyme, 1 = untreated enzyme. 96,000 tested, under 10 active. P33261;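 active = activation factor of at least 2 at 5 µM in the primary screen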;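 also: 0 = wells with 2.5 mM tranylcypromine and 1 = vehicle-only wells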
An asterisk follows results filed as active; . = no result given. The list is not random: actives were taken first. Their share in the collection is about 27%.

SMILES	CYP2C9 act	CYP2C19 inhib	CYP2C9 inhib	Cav32 inh	CYP2C19 activ
CN(C)c1ccc(/C=C2\SC(=S)N(Nc3ncc(C(F)(F)F)cc3Cl)C2=O)cc1	1.2	2	-18	-5.1*	1
O=C1CC(N2CCC(c3nc4ccccc4o3)CC2)C(=O)N1Cc1cccs1 (configuration not stated)	0.8	20	20	-0.21	0.8
O=[N+]([O-])c1ccc(N2N=C(c3ccco3)CC2c2ccccc2)cc1 (configuration not stated)	0.2	22	78*	-5*	0.8
COc1ccc(CCNC(=O)Cn2nnc(-c3ccccc3F)n2)cc1OC	0.4	21	65*	1.1	0.8
CC1(C)CC(=O)CC(=NCC(=O)O)C1	0.8	7	21	-0.17	0.9
Cc1ccc(CCNC(=O)CS(=O)Cc2nc(-c3cccc(C)c3)oc2C)cc1 (configuration not stated)	0.3	64*	70*	-5.2*	0.4
COc1ccccc1NC(=O)N1CCN(c2ccc(F)cc2)CC1	.	.	.	1.3	.
N#CC(c1ccccc1)c1ccc(C(=O)c2ccc(F)cc2)cc1 (configuration not stated)	0	91*	99*	-0.65	0.1
COCc1cc(C)nc2sc(C(=O)N3CCN(c4ccccc4)CC3)c(N)c12	0.2	80*	78*	-1.1	0.2
COC(=O)c1sc(NC(=O)CSc2nc3cccnc3n2C2CCCCC2)nc1C	0.2	73*	84*	-2.7	0.3
Cc1ccc(Oc2ncc(CN3CC(C)OC(C)C3)s2)cc1 (configuration not stated)	1.1	47	-8	0.43	0.5
CN(CC(=O)O)S(=O)(=O)c1ccc(F)cc1	.	.	.	0.058	.
CCOc1ccc2cc(S(=O)(=O)N3CCOCC3)ccc2c1	0.8	1	24	-1.1	1
CCc1c(C)nc2ncnn2c1N1CCC(C(=O)N2CCN(c3ccc(F)cc3)CC2)CC1	0.9	61*	6	1.1	0.4
CN(C)c1cccc(C(=O)OCC(=O)NCc2ccco2)c1	.	.	.	0.38	.
Cc1ccc(C(C(=O)NC2CCCCC2)N(Cc2ccco2)C(=O)Cc2c[nH]c3ccccc23)o1 (configuration not stated)	0.5	54*	46	-10*	0.5
Cc1occc1C(=O)NC(C)c1ccc2c(c1)OCO2 (configuration not stated)	1	62*	-3	1.5	0.4
O=C(NC(=S)Nc1cccc(Cl)c1N1CCCCC1)c1ccco1	0.6	6	36	-0.3	0.9
Cc1nn(CC#N)c(=O)n1-c1ccccc1	1	-1	-3	-0.82	1
CCCCNS(=O)(=O)c1ccc(NC(=O)c2c(-c3ccccc3Cl)noc2C)cc1	0	83*	100*	-5.7*	0.2
O=[N+]([O-])c1cccc(N=NN(CCO)c2cccc([N+](=O)[O-])c2)c1	0.8	-6	19	-0.18	1.1
O=C(O)c1ccccc1-c1ccccc1C(=O)NCCCO	.	.	.	0.0018	.
COc1ccc(-c2csc(NC(C)=O)n2)cc1OC	0.4	68*	65*	-0.32	0.3
O=C(CN1c2cccc3cccc(c23)S1(=O)=O)N1CCOCC1	0.9	25	13	0.62	0.7
N#Cc1cccc(NC(=O)N2CCC(c3nc4c(nnn4Cc4cccc(Cl)c4)c(=O)[nH]3)CC2)c1	1.2	-18	-18	-0.087	1.2
SMILES	CYP2C9 act	CYP2C19 inhib	CYP2C9 inhib	Cav32 inh	CYP2C19 activ
COc1ccc(-c2c(C)n([O-])c3c([n+]2=O)CCC3)cc1OC	1.2	-12	-20	-0.01	1.1
COC(=O)c1sc2nc(CSc3nc4ccc(C)cc4[nH]3)[nH]c(=O)c2c1C	0.6	9	44	0.0019	0.9
COCCNC(=O)Cc1cn(C)c2ccccc12	1.1	9	-8	0.27	0.9
O=C1c2ccccc2C(=O)N1CCCCN(C(=O)c1ccc([N+](=O)[O-])cc1)c1ccc(Cl)cc1	0.5	40	54*	-2.7	0.6
CCOC(=O)c1cccc(NC(=O)COc2ccc([N+](=O)[O-])cc2)c1	0.2	57*	77*	-2.7	0.4
CCN1CCN(C(=O)CCCn2c(C)c3cnn(-c4ccccc4)c(=O)c3c2C)CC1	0.9	12	12	2	0.9
c1ccc2c(N3CCCCCC3)nc(-c3ccncc3)nc2c1	0.2	76*	80*	-0.23	0.2
COc1ccc(/C=C\C(=O)CC(O)(c2ccccc2)C(F)(F)F)cc1 (configuration not stated)	0.8	42	19	-2.4	0.6
COc1ccc(C)cc1S(=O)(=O)N(C)CC(=O)Nc1ccc2c(c1)OCCO2	0.2	39	83*	-0.11	0.6
COCCCNC(=O)Cn1nc(-c2ccc(C)cc2)ccc1=O	0.8	0	18	.	1
COc1ccc(NC(=O)CN2CCC(C)CC2)c([N+](=O)[O-])c1	0.5	65*	54*	0.48	0.4
O=C(COc1ccc(S(=O)(=O)NC2CCCCC2)cc1Cl)NCc1cccnc1	0	50	98*	0.61	0.5
Cc1nc2sc(C(c3ccco3)N3CCc4ccccc4C3)c(O)n2n1 (configuration not stated)	.	.	.	0.0077	.
CC1C(=O)C(C)C(c2cccs2)NC1c1cccs1 (configuration not stated)	0.8	92*	15	0.019	0.1
Cn1c(SCC(=O)Nc2nc3c(s2)CCCC3)nnc1-c1ccccc1	0.6	33	42	-6.1*	0.7
O=C(CCNS(=O)(=O)c1cccc2nsnc12)N1CCc2ccccc21	0.6	80*	44	0.86	0.2
CC(C)(C)c1ccc(-c2noc(CCC(=O)NCC3CCCO3)n2)cc1 (configuration not stated)	0.5	65*	48	-0.079	0.4
Cc1sc2ncnc(NCc3cccs3)c2c1C	0.6	52*	42	-0.051	0.5
C(=N\c1nccs1)/c1cccnc1	.	.	.	1.7	.
NC(=O)COC(=O)c1ccc(Oc2ccccc2)cc1	0.6	55*	44	0.47	0.4
CCN(CC)c1ccc(C2=NNC(=O)CC2C)cc1[N+](=O)[O-] (configuration not stated)	0.5	50	52*	0.62	0.5
CCOC(=O)c1sc(=S)n(-c2cccc(C(F)(F)F)c2)c1SC	0.4	1	61*	-0.018	1
CSc1n[nH]c(NCc2cccs2)n1	1.1	-9	-8	-0.47	1.1
CCc1ccc2c(COC(=O)c3n[nH]c4ccccc34)cc(=O)oc2c1	0.2	58*	81*	-0.019	0.4
CCc1nnc(NC(=O)CSc2nnc3ncccn23)s1	0.6	68*	35	0.46	0.3
COc1ccc(NC(=O)CSc2nnc(-c3ccccc3C)n2N)cc1	0.3	58*	74*	-0.099	0.4
N#C/C(=C\c1cn[nH]c1-c1ccc(Cl)cc1)C(=O)NCc1ccccc1	0.1	88*	88*	.	0.1
